Assay outcomes deposited in PubChem BioAssay by several laboratories.
A3A deaminase: APOBEC3A ssDNA deaminase inhibitors, primary screen, selectivity assay for APOBEC3G inhibitor project, biochemical, FAM/TAMRA oligo cleavage fluorescence. DNA dC->dU-editing enzyme APOBEC-3A (Homo sapiens), P31941. recombinant A3A, FAM/TAMRA ssDNA deamination fluorescence. inhibition, % at 20 µM. hit rate 0.41% among 330,000;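 active = at least 40% inhibition at 20 µM here, with at most 30% in a related deaminase screen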
APOBEC3G inh: APOBEC3G DNA deaminase inhibitors, primary screen, biochemical, fluorescence, single-stranded DNA substrate, uHTS; DNA dC->dU-editing enzyme APOBEC-3G (Homo sapiens), Q9HC16; AID 493012, 2011; hit rate 0.28% among 330,000; recombinant A3G, ssDNA deamination FAM/TAMRA fluorescence; inhibition, % at 20 µM;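 active = inhibition of at least 40% at 20 µM, with no more than 30% in the related APOBEC3A deaminase screen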
ALR H2O2 inh: inhibitors of human ALR sulfhydryl oxidase, primary screen, biochemical, H2O2 detection, HRP-luminol luminescence, single point; purified ALR, DTT oxidation; inhibition, % (no concentration beside the values); hit rate 3.8% among 290,000;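 active = mean replicate inhibition above about 79%, with every replicate also reaching it, limit read from the data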
CR mimetic SO: reduction of superoxide in aged yeast, primary screen, HTS. S. cerevisiae aged cells, superoxide DHE fluorescence; active compounds read low. superoxide response (% of plate mean), % at 10 µM. hit rate 0.18% among 330,000;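 active = superoxide response under a set limit, about three screen SD below normal, cut at about 65% in these data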;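 also: yeast aged for seven days with compound at 30 °C before DHE staining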
M18AAP inhibitor: PfM18AAP inhibitors, malaria aminopeptidase, primary screen, biochemical, QFRET, recombinant enzyme; H-Glu-NHMec fluorogenic cleavage; inhibition, % at 7.35 µM; hit rate 1.2% among 290,000;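 active = inhibition above the campaign mean inhibition over all tested compounds plus 3 SD, cut at about 28% in these data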
CendR NRP1 mod: modulators of CendR peptide binding to NRP-1, primary screen, biochemical, fluorescence polarization, uHTS; AID 602438, 2012; FAM-RPARPAR peptide binding to NRP-1; hit rate 0.85% among 360,000; inhibition, % at 25 µM; Neuropilin-1 (Homo sapiens), O14786;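 active = inhibition or corrected inhibition above about 18%, plus a signal ratio from 0.5 to 1.5, limit read from the data, passing the limit was not always enough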
Target sequence (O14786 whole entry, looked up): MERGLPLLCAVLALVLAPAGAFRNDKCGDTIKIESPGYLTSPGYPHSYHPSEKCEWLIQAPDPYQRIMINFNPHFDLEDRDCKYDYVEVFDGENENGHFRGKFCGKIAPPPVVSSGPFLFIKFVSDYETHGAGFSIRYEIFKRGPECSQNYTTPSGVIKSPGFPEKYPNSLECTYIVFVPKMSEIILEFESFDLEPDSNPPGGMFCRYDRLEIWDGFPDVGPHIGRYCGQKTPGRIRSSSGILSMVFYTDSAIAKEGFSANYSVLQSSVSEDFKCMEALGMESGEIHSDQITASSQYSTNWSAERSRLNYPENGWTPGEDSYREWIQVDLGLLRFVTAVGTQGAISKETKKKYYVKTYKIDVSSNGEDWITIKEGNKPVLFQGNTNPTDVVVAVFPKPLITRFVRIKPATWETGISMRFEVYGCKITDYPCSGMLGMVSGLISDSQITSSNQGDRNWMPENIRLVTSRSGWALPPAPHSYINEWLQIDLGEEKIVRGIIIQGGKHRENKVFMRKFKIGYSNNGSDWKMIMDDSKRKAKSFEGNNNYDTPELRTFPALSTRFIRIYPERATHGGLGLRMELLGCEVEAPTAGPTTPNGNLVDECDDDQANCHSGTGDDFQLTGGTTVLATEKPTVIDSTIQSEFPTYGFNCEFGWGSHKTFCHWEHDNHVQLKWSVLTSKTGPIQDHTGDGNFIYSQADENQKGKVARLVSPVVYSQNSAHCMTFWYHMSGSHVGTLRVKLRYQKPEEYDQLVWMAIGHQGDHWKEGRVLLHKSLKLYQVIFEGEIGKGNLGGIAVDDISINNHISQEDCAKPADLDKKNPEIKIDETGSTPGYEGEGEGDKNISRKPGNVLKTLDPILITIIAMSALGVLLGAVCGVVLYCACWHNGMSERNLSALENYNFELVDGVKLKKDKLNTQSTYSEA
Of the large screens only hits and unclear results are named; the others gave an inactive call; ! = not confirmed by another sample. Only some compounds are listed: those with a hit (about 5.2% of all), similar ones and a draw of the others.

COc1ccc(C(C[N+](=O)[O-])c2c(C)[nH]n(-c3ccccc3)c2=O)cc1 (stereo not given)	M18AAP inhibitor 45
CC(=O)OC12CC3CC(C1)C(=NO)C(C3)C2	none
COc1ccc2[nH]c(C)c(CN3CCCCC3)c(=O)c2c1	CendR NRP1 mod 32 (no result: M18AAP inhibitor)
O=C(NNc1c2ccccc2nc2ccccc12)c1cccc(O)c1	ALR H2O2 inh 99
COC(=O)c1sc2nc(-c3ccco3)ccc2c1N	ALR H2O2 inh 98
O=[N+]([O-])c1ccc(-c2nc(Nc3ccc(O)cc3)c3ccccc3n2)cc1	none
O=c1[nH]cnc2ncc(-c3ccc(O)cc3)nc12	ALR H2O2 inh 100 (no result: M18AAP inhibitor)
C/C(=N\Nc1cccc2cccnc12)c1ccccn1	ALR H2O2 inh 90
CCn1cnc2cc(NCc3nc4ccccc4n3C)ccc21	none
Cc1cccc(-c2nc(CS(=O)CC(=O)NCCc3ccccc3)c(C)o2)c1 (stereo not given)	none
O=C(NC1CCN(Cc2ccccc2)CC1)C1CCN(S(=O)(=O)c2ccc(Cl)cc2)CC1	none
COc1ccc(N(C(=O)c2cccc([N+](=O)[O-])c2)S(=O)(=O)c2ccc3c(c2)n(C)c(=O)n3C)cc1	none
COC(=O)CSc1[nH]c(=O)cc(C)c1C#N	none
CCC(Oc1cc(Cl)ccc1Cl)C(=O)NN1C(=O)C2C3CCC(C3=C(C)C)C2C1=O (stereo not given)	none
C[C@H](O)[C@@H]1C(=O)N2CCc3c([nH]c4ccccc34)[C@@H]2C[C@@H]1N(C)C(=O)Nc1cc(Cl)cc(Cl)c1	none (no result: A3A deaminase, APOBEC3G inh, ALR H2O2 inh, CR mimetic SO, M18AAP inhibitor)
Cn1c(=O)oc2cc(S(=O)(=O)Nc3ccc(O)cc3)ccc21	ALR H2O2 inh 99
COc1ccc(CC(=O)OCC(=O)Nc2cccc(C(C)=O)c2)cc1OC	none (no result: ALR H2O2 inh, CR mimetic SO, M18AAP inhibitor)
COc1ccccc1C(=O)NC(=O)CSc1nncn1C	CendR NRP1 mod 26.2 (no result: M18AAP inhibitor)
CS(=O)(=O)c1cccc(C(=O)Nc2nnc(C3=COCCO3)o2)c1	ALR H2O2 inh 99 (no result: M18AAP inhibitor)
COc1cc(C2N(c3ccccc3)CCN2c2ccccc2)cc(OC)c1OC	ALR H2O2 inh 99.1
N#C/C(=C\c1cccnc1)C(=O)Nc1ccc(Cl)cc1	ALR H2O2 inh 98.0
CCCc1cc(=O)[nH]c(SCc2ccccc2)n1	none (no result: ALR H2O2 inh)
COCC(C)OC(=O)/C(C#N)=C\c1coc2ccc(C)cc2c1=O (stereo not given)	ALR H2O2 inh 96 (no result: A3A deaminase, APOBEC3G inh)
O=C1COc2ccc(S(=O)(=O)CCC(=O)N3CCN(c4ccccc4)CC3)cc2N1	ALR H2O2 inh 98
NNC(=O)/C=C/c1ccc(Cl)cc1Cl	ALR H2O2 inh 98
CCOC(=O)c1cc(NC(=O)CSCCO)ccc1Cl	ALR H2O2 inh 99
O=C(c1ccc(Br)o1)N1CCN=C1SCc1cccnc1	ALR H2O2 inh 100
Cc1cccc(C)c1OCC(C)N (stereo not given)	none (no result: M18AAP inhibitor)
CCN1C(=O)/C(=C2/C=CC=CN2C)SC1=S	ALR H2O2 inh 99
O=C(c1ccc2nc(Cc3cccc(Cl)c3)oc2c1)N1CCC(CO)CC1	none
CC(=O)c1ccc(NC(=O)C[n+]2ccc(N(C)C)cc2)cc1	none
CC(C)c1cc(Cn2c3ccccc3c(=O)n2C(C)Cn2cc(-c3ccc(C(C)(C)C)cc3)nn2)on1 (stereo not given)	none (no result: A3A deaminase, APOBEC3G inh, ALR H2O2 inh, CR mimetic SO, M18AAP inhibitor)
O=C(CCn1c(=O)oc2ccccc21)n1c(=O)oc2ccccc21	ALR H2O2 inh 96
O=C(NC1=C(Nc2ccc(Cl)cc2)C(=O)c2ccccc2C1=O)c1ccccc1	none
O=C(COc1ccc(Cl)cc1)NCc1nnc(SCC(=O)Nc2ccccc2)o1	none
CN(C)c1ccc(NC(=O)c2cccc(N3C(=O)CCC3=O)c2)cc1	ALR H2O2 inh 99.0
Clc1ccc(Nc2ccc(Cl)nn2)cc1	none
CC(C)c1ccc(Nc2ncc3c(n2)CCN(C(=O)NC2CCCCC2)C3)cc1	none (no result: A3A deaminase, APOBEC3G inh, ALR H2O2 inh, CR mimetic SO, M18AAP inhibitor)
CCOc1ccc(CCNC(=O)C2CCN(c3nnc(-n4cccc4)s3)CC2)cc1	none
COc1ccc(OC)c2c1CCC2=O	CendR NRP1 mod 29.7
CCCc1c(-c2ccc(F)cc2)ncn1Cc1ccccc1OC	CendR NRP1 mod 22 (no result: A3A deaminase, APOBEC3G inh, ALR H2O2 inh, CR mimetic SO, M18AAP inhibitor)
O=C(CCCSc1nc2ccccc2s1)NCc1ccc2c(c1)OCO2	none (no result: ALR H2O2 inh)
CNS(=O)(=O)c1cccc(C(=O)OCC(=O)Nc2ccc(OC)cc2[N+](=O)[O-])c1	none
Cn1cccc1/C=N/n1c(-c2ccc(C(C)(C)C)cc2)n[nH]c1=S	none (no result: ALR H2O2 inh)
Cc1ccc(CSc2nc3sc(C)c(C)c3c(=O)n2Cc2ccco2)cc1	ALR H2O2 inh 97
Cc1[nH]c2ccccc2c1C(c1ccccn1)N1CCC(C(N)=O)CC1 (stereo not given)	ALR H2O2 inh 98
CC1CCCCC1NC(=O)CCn1c(=S)[nH]c2ccccc2c1=O (stereo not given)	none (no result: A3A deaminase, APOBEC3G inh, ALR H2O2 inh, CR mimetic SO, M18AAP inhibitor)
COc1ccc(CCNC(=O)COC(=O)c2cc(S(=O)(=O)NCc3ccccc3)ccc2O)cc1OC	none
O=C(N/N=C/c1coc2ccc(Cl)cc2c1=O)c1ccc(O)cc1	ALR H2O2 inh 97.9
S=c1[nH]nc(-c2ccncc2)n1/N=C/c1cccc(Cl)c1	APOBEC3G inh 53.2
Cc1ccc(O)c(C(=O)c2cnn(C(=O)COc3ccc(Cl)cc3)c2)c1	none
O=C(Cc1c(C(=O)O)[nH]c2ccccc12)NCCN1CCN(c2cccc(Cl)c2)CC1	ALR H2O2 inh 88
Cc1cnc(-c2nnc(N(C)C(=O)C3CCCO3)s2)cn1 (stereo not given)	none
O=C(CSc1nc(=O)n(CCN2CCOCC2)c2c1CCC2)Nc1ccc(OC(F)(F)F)cc1	ALR H2O2 inh 97 (no result: M18AAP inhibitor)
COCCCNC(=O)c1ccc2c(=O)n(CC3CCCO3)c(=S)[nH]c2c1 (stereo not given)	ALR H2O2 inh 87
O=C1NC(=O)C(c2ccccc2)(c2ccccc2)N1	none
COc1cc(OC)cc(C(=O)N2CCC(N3CCN(c4ccccc4)CC3)CC2)c1	ALR H2O2 inh 82.4
CC(Oc1ccc(Cl)cc1Cl)C(=O)NC(Cc1ccccc1)C(=O)O (stereo not given)	none (no result: A3A deaminase, APOBEC3G inh, ALR H2O2 inh, CR mimetic SO, M18AAP inhibitor)
O=C(CN1CCN(C(=O)C2CCCO2)CC1)Nc1cc(Cl)ccc1Cl (stereo not given)	none
COc1ccc(Nc2nc(N)nc(CN3CCN(c4ccc(F)cc4)CC3)n2)cc1	ALR H2O2 inh 99
